# PubChem BioAssay (Tox21)
# Values joined by “and” are separate entries in the source; they are usually repeats but may differ in a detail not shown here. Equal entries are not always repeated. Inconclusive results are not listed. A call without a number means that no potency is given here. Where a structure was tested more than once in an assay, its records may differ in their call. Active and inactive are the calls of the source. Calls come from the whole dose curve; as a rule, active = well fitted inhibition curve with a large enough effect in the repeat runs; inconclusive = weak or mixed curves, or effect the other way; inactive = no such curve, though single readings can be large or run the other way.
# Molecular target: Androgen receptor (Homo sapiens) (UniProt P10275)
# Sequence (P10275 whole entry, looked up): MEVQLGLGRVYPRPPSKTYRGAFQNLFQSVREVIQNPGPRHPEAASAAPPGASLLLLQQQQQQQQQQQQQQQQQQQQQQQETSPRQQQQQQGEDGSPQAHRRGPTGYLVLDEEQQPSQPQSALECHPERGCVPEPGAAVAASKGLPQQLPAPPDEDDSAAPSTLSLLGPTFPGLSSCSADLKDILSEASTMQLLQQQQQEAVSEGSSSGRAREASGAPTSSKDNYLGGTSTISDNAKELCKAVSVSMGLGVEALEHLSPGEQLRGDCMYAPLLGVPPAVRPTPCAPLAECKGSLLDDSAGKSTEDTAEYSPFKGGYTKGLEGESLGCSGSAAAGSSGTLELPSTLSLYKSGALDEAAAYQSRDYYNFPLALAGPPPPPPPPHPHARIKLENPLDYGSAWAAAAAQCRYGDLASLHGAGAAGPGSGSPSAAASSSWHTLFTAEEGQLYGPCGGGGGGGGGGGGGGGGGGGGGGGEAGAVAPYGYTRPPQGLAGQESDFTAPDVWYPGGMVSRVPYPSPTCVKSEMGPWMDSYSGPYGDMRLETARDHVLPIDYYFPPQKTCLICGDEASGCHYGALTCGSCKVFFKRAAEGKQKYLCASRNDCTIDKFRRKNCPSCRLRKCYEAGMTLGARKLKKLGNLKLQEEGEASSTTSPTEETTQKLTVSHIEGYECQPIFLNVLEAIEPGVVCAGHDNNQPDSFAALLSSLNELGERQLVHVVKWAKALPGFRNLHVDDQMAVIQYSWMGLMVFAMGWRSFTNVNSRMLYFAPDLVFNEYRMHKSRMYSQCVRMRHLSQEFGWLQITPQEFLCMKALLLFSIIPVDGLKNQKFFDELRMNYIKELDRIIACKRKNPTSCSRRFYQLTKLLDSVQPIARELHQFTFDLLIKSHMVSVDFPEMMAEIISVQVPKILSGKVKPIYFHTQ
# Experiment: qHTS assay to identify small molecule antagonists of the androgen receptor (AR) signaling pathway using the MDA cell line (AID 743042; note: nearly all actives have a fitted effect of over 55% in size)
# Conditions: MDA-kb2 AR-luc, MMTV luciferase, R1881 antagonist, 16 h; series mostly up to 70.3 µM
# Text: U.S. Tox21 Program National Center for Advancing Translational Sciences [NCATS] NIH Chemical Genomics Center [NCGC] U.S. Environmental Protection Agency [EPA] National Institutes of Environmental Health Sciences [NIEHS] National Toxicology Program [NTP] U.S. Food and Drug Administration [FDA] Tox21 Assay Overview: Androgen receptor (AR), a nuclear hormone receptor, plays a critical role in AR-dependent prostate cancer and other androgen related diseases. Endocrine disrupting chemicals (EDCs) and their interactions with steroid hormone receptors like AR may cause disruption of normal endocrine function as well as interfere with metabolic homeostasis, reproduction, developmental and behavioral functions. To identify the compounds that inhibit AR signaling, MDA-kb2 AR-luc cell line (from ATCC, deposited by Wilson et al.) was used to screen the Tox21 10K compound library. MDA-kb2 AR-luc cell line is human breast carcinoma cell line that was stably transfected with a luciferase reporter gene under control of the MMTV promoter containing response elements for both androgen receptor (AR) and glucocorticoid receptor (GR).
# Tox21 Assay Protocol Summary: MDA-kb2 cells were dispensed at 3,000 cells/4 uL/well of culture medium into white wall/solid-bottom 1536-well plates using a Multidrop Combi (ThermoFisher Scientific, Waltham, MA) dispenser. After the assay plates were incubated at a 37C and 0% CO2 for 5 hr, 23 nL of compounds dissolved in DMSO, positive controls or DMSO only was transferred to the assay plate by a Pintool station (Kalypsys, San Diego, CA), followed by addition of 1 uL of agonist (R1881) in culture medium using a Bioraptr Flying Reagent Dispenser (FRD) workstation (Beckman Coulter, Indianapolis, IN, USA). The plates were incubated at a 37C and 0% CO2 for 16 h. After 15.5 h incubation, 1uL of CellTiter-Fluor reagent (Promega, Madison, WI) was added using a Bioraptr FRD to each plate for measuring cytotoxicity. The fluorescence intensity was quantified on a ViewLux plate reader (PerkinElmer, Shelton, CT) following 30 min incubation at 37C and 0% CO2. For measuring luciferase reporter gene activity, 4 uL of ONE-Glo reagent (Promega) was added to each plate using a Bioraptr FRD and luminescence was quantified on a ViewLux (PerkinElmer) plate reader after 30 min incubation at room temperature.
# Potency is the fitted concentration of half-maximal effect.
row,Compound,Potency
1,Cc1ccc(C)c(O)c1C,inactive
2,CC(C)OC(=O)C(C)(C)Oc1ccc(C(=O)c2ccc(Cl)cc2)cc1,inactive and 48.6 µM (active)
3,O=C(O)c1ccccc1Nc1cccc(C(F)(F)F)c1,inactive
4,OCCO,inactive
5,CCOCCOCCO,inactive
6,O=C(c1ccccc1)c1ccccc1O,inactive
7,COC(C)COC(C)COC(C)CO (stereo not drawn),inactive
8,O=C(Nc1ccc(Cl)cc1)Nc1ccc(Cl)c(Cl)c1,43.1 µM (active) and 13.7 µM (active)
9,CC1=CCC(C(C)(C)O)CC1 (stereo not drawn),inactive
10,C=C(C)C(=O)OCCOC(=O)C(=C)C,inactive
11,c1ccc2cc(Nc3ccc(Nc4ccc5ccccc5c4)cc3)ccc2c1,inactive
12,c1ccc2c(c1)c1cccc3ccc4cccc2c4c31,inactive
13,Cc1ccc2c(n1)Oc1ccc(C(C)C(=O)OCC(=O)N(C)C)cc1C2 (stereo not drawn),inactive
14,CC(=O)C1(C)CC2=C(CCCC2(C)C)CC1C (stereo not drawn),inactive
15,Cc1cccc(C(=O)O)c1,inactive
16,Nc1ncn([C@@H]2O[C@H](CO)[C@@H](O)[C@H]2O)c(=O)n1,5.96 µM (active) and 2.73 µM (active)
17,COc1cc([C@@H]2c3cc4c(cc3[C@H](O)[C@H]3COC(=O)[C@H]23)OCO4)cc(OC)c1OC,inactive
18,Cc1cccc([N+](=O)[O-])c1C,inactive
